Out of some 94,000 compounds screened, about 6,200 (6.6%) were called active. Inconclusive results (about 31%) are left out. The sample as a whole holds a higher share of actives than the screen did. A number with no mark means an inactive call. The call rests on the fitted dose curve; in most records, active means well fitted inhibition curve with a large enough effect; inconclusive means small, poorly fitted or top-dose-only effect; inactive means flat fitted curve, though single readings scatter.
test: Cytotoxic Profiling in HEK 293 Cell Line of Diverse Libraries Using Quantitative High-Throughput Screening; settings: HEK 293 viability, ATP luminescence (CellTiter-Glo), 48-72 h; series mostly up to 115 µM; activity change, negative = cytotoxicity: at the top concentration; further: nearly all actives have a fitted effect of over 60% in size
Source text: Cell-based phenotypic screening is a commonly used approach to discover biological pathways, novel drug targets, chemical probes and high-quality hit-to-lead molecules. Many hits identified from high-throughput screening campaign are ruled out through a series of follow-up potency, selectivity/specificity, and cytotoxicity assays. Prioritization of molecules with little or no cytotoxicity for a more in-depth downstream evaluation influence the future direction of projects, so cytotoxicity profiling of the screening libraries at early stage is essential for increasing the likelihood of candidate success. In this study, we analyzed results from a cell-based cytotoxicity screening campaign, comprising nearly 10,000 compounds in NCATS annotated libraries, and over 100,000 compounds in a diversity library, evaluated in four normal cell lines (HEK 293, NIH 3T3, CRL-7250 and HaCat) and a cancer cell line (KB 3-1, a HeLa subline) with overall screening outcomes, hit rates, pan-activity and selectivity. For the annotated library, we also examined the primary targets and mechanistic pathways regularly associated with cell death. To our knowledge, this is the first study to use high-throughput screening to profile large libraries for cytotoxicity assessment in both normal and cancer cell lines. In summary, the results generated here constitutes a valuable resource for the scientific community and provides insight on identifying cytotoxic compounds with particular mechanisms of action, and prioritizing compounds with suitable cytotoxicity profile for further evaluation.
HEK 293 cells were seeded into white 1536-well plates using a Multidrop Combi peristaltic dispenser (ThermoFisher, Waltham, MA) at a density of 250 cells/well in 5 uL of medium respectively. A pintool (Kalypsys) was used to transfer 23 nL of compound solution to the 1536-well assay plates. After 48 or 72 hr incubation at 37 degree Celsius, 5% CO2 and 95% humidity, 2.5 uL of CellTiter-Glo (Promega) was dispensed into each well using a dispenser (Aspect Automation, St. Paul, MN) with solenoid valves (Lee Valves, Westbrook CT). Plates were left at room temperature for 10 min before imaging the ATP-coupled luminescence using a ViewLux microplate imager (PerkinElmer, Waltham, MA).
On the % scale 0 is the no-effect control and ±100 the full control effect; potency means the concentration at half of the fitted maximal effect.

Structure (SMILES) | outcome | activity change, negative = cytotoxicity | Potency
Cc1ccc(S(=O)(=O)NC[C@H]2C[C@@H]3CCN2C[C@@H]3CN2CCN(c3ncccn3)CC2)cc1 |  | -6.41% | 
CC[C@H]1CN2CC[C@H]1C[C@@H]2CNCc1cccc(C#N)c1 |  | -0.0855% [at 230 µM] | 
C=CCN(C)C[C@H]1CN2CC[C@H]1C[C@@H]2CNC(=O)Nc1cccc(SC)c1 |  |  | 63.1 µM (active)
O=C(NC1CCCCC1)N1C[C@@H]2C[C@H](C1)c1c(-c3ccccc3F)ccc(=O)n1C2 |  | -25.2% [at 172 µM] | 
C#C[C@H]1CN2CC[C@H]1C[C@@H]2CNC(=O)C1CC1 |  | -2.38% [at 230 µM] | 
O=C(c1ccc2c(c1)CCO2)N1C[C@@H](c2ccc(F)cc2)[C@@H]2[C@H]1C1CCN2CC1 | inactive |  | 
Cc1ccc(S(=O)(=O)NC[C@H]2C[C@@H]3CCN2C[C@@H]3CN2CCSCC2)cc1 |  | 0.97% [at 172 µM] | 
CC(C)C(=O)N1CCC2(CC1)NCc1ccccc1-n1ccnc12 |  | -12.3% | 
COc1cc2c(cc1OCc1ccncc1)NC(=O)C21CCN(c2ncc(F)cn2)CC1 |  |  | 50.1 µM (active)
O=[S+]1([O-])NC2(CCN(CC3CCOCC3)C2)COc2ccncc21 (stereo unspecified) | inactive |  | 
Cn1cc(CN2CCN3C(=O)N(c4ccccn4)C[C@H]3C2)cn1 | inactive [at 172 µM] |  | 
Cc1noc(C)c1C(=O)N1C2CCC1CN(Cc1cccnc1)C2 |  | -29.8% | 
CCC(CC)c1cc([C@H]2CN3CC[C@H]2C[C@@H]3CNC(=O)NCc2ccccc2)nc(-c2ccncc2)n1 |  |  | 28.2 µM (active)
CCCS(=O)(=O)N1C[C@@H]2C[C@H](C1)c1ccc(-c3ccccc3C)c(=O)n1C2 | inactive [at 172 µM] |  | 
Cc1ncc2c(n1)C[C@@H]1CC[C@H]2N1C(=O)c1ccccn1 |  | -3.35% | 
CCOc1ccc(C(=O)N2CCC3(CC2)c2nccn2-c2ccccc2CN3C)cc1 |  | -21.5% | 
O=C1CC2CCN(Cc3cccnc3)CC2CCN1 (stereo unspecified) | inactive [at 172 µM] |  | 
Cc1ccc([C@@H]2CN(C(=O)c3ccco3)[C@@H]3C4CCN(CC4)[C@@H]32)cc1 |  | -13.1% | 
COC(=O)c1ccc(NC(=O)N2[C@H]3CC[C@@H]2c2cnc(-c4ccc(F)cc4)nc2C3)cc1 |  |  | 44.7 µM (active)
Cc1ccccc1OCC(=O)N1CCN(Cc2ccc(=O)n(C)c2)CC1 |  | -19.9% | 
O=C(c1ccncc1)N1C[C@@H]2C[C@H](C1)c1ccc(C3CCCCC3)c(=O)n1C2 |  | -2.59% [at 172 µM] | 

Structure (SMILES) | outcome | activity change, negative = cytotoxicity | Potency
O=C(NC[C@H]1C[C@@H]2CCN1C[C@@H]2CN1CCC(Cc2ccccc2)CC1)c1ccco1 |  | -25.4% [at 172 µM] | 
COc1ccc(-c2cn(C[C@H]3C[C@@H]4CCN3C[C@@H]4C(=O)NCc3ccccc3)nn2)cc1 |  | -21% [at 172 µM] | 
CC(=O)N1CC2(CCN(Cc3cccnc3)C2)Cc2ccccc21 (stereo unspecified) |  | -16.8% | 
Cc1ccc2c(n1)N(C)[C@H](CO)CCN(C1CCCC1)C2 |  | -1.63% [at 230 µM] | 
COc1cc2c(cc1OC1CCCC1)NC(=O)C21CCN(c2nccs2)CC1 |  |  | 89.1 µM (active)
CNC(C)c1ccc(Cl)cc1 (stereo unspecified) |  | -18.1% [at 230 µM] | 
Cn1cnc(S(=O)(=O)N2[C@H]3CC[C@@H]2c2cnc(-c4ccc(F)cc4)nc2C3)c1 |  | -5.79% | 
O=C(Cc1cccc(F)c1)N1[C@H]2CC[C@@H]1c1cnc(-c3ccccc3)nc1C2 |  | -17.9% | 
COc1cccc([C@H]2CN(c3cc(C)nc(N)n3)[C@@H]3C4CCN(CC4)[C@H]23)c1 |  | -20.8% | 
C#C[C@H]1CN2CC[C@H]1C[C@@H]2COC(=O)Nc1cc(OC)cc(OC)c1 |  |  | 100 µM (active)
CN(CCc1ccccn1)C[C@H]1CN2CC[C@H]1C[C@@H]2CNC(=O)c1ccccc1 |  | -30% [at 172 µM] | 
CCS(=O)(=O)N1[C@H]2CC[C@@H]1c1cnc(C)nc1C2 | inactive |  | 
O=[S+]1([O-])NCC2(CCN(Cc3cccnc3)C2)Oc2ncccc21 (stereo unspecified) | inactive |  | 
Cc1ncc2c(n1)C[C@@H]1CC[C@H]2N1S(=O)(=O)c1ccc(F)cc1 |  | -9.05% | 
COc1cc2c(cc1-c1ccncc1)NC(=O)C21CCN(C(C)=O)CC1 |  | -19.9% [at 172 µM] | 
Cc1nc(C)c(C(=O)N2[C@H]3CC[C@@H]2c2cnc(-c4ccccc4)nc2C3)s1 |  |  | 39.8 µM (active)
O=C1NC2(Cc3ccccc31)CN(Cc1ccncc1)C2 | inactive [at 172 µM] |  | 
CC(C)N1CC2CCC(C1)N2C(=O)N1CCCC1 |  | 4.58% [at 172 µM] | 
O=[N+]([O-])c1ccc(N2CC3CCC(C2)N3CC(F)(F)F)nc1 | inactive |  | 
FC(F)(F)CN1C2CCC1CN(c1ccc(Cl)nn1)C2 | inactive |  | 
CN(Cc1ccccc1)C[C@H]1CN2CC[C@H]1C[C@@H]2CNC(=O)Nc1cccc(C#N)c1 |  |  | 89.1 µM (active)

Structure (SMILES) | outcome | activity change, negative = cytotoxicity | Potency
C=CCOc1c(Cl)cc(CNC(C)Cn2cccn2)cc1OC (stereo unspecified) |  | -12.6% | 
Cc1cccc(CC(=O)N2[C@H]3CC[C@@H]2c2cnc(C)nc2C3)c1 | inactive |  | 
O=C(Cc1ccccc1)N1[C@H]2CC[C@@H]1c1cnc(-c3ccc(F)cc3)nc1C2 |  |  | 28.2 µM (active)
COc1cc2c(cc1Oc1ccccc1)NC(=O)C21CCN(c2ccnc(C)n2)CC1 |  |  | 63.1 µM (active)
CCC(CC)c1cc([C@H]2CN3CC[C@H]2C[C@@H]3CNS(=O)(=O)Cc2ccccc2)nc(-c2ccncc2)n1 |  |  | 31.6 µM (active)
CC[C@H]1CN2CC[C@H]1C[C@@H]2CNC(=O)c1ccc(N(C)C)cc1 |  | 4.54% [at 172 µM] | 
O=C1NC2(Cc3ccccc31)CN(CC1CC1)C2 | inactive [at 230 µM] |  | 
COc1ccc([C@@H]2CN(C(=O)c3c(C)noc3C)[C@@H]3C4CCN(CC4)[C@@H]32)cc1 |  | -7.87% | 
CC1=NOC2(CCN(Cc3cncs3)C2)C1 (stereo unspecified) | inactive [at 172 µM] |  | 
O=C(O)COCC(=O)N1C[C@@H]2C[C@H](C1)c1c(-c3ccc4ccccc4c3)ccc(=O)n1C2 |  | -2.71% [at 172 µM] | 
COc1cc2c(cc1Oc1cccc(N(C)C)c1)NC(=O)C21CCN(Cc2ccccn2)CC1 |  |  | 44.7 µM (active)
CC(C)N1CCN(C(=O)Cc2cccn2-c2ccc(F)cc2)CC1 |  | -18.2% | 
CCCS(=O)(=O)NC[C@H]1C[C@@H]2CCN1C[C@@H]2c1cc(C2CCCC2)nn1C |  | -26.7% [at 172 µM] | 
COc1cc2c(cc1OCc1ccccc1)NC(=O)C21CCN(C(=O)C(C)C)CC1 |  |  | 89.1 µM (active)
CCCNC(=O)OC[C@H]1C[C@@H]2CCN1C[C@@H]2c1cc(-c2ccc(OC)c(OC)c2)nn1C |  | -12.2% | 
CCCCc1cn(C[C@H]2CC3CCN2C[C@@H]3C(=O)NCc2ccccc2)nn1 (stereo partly specified) |  | -1.65% [at 172 µM] | 
FC(F)(F)CN1C2CCC1CN(c1ccc(C(F)(F)F)nc1)C2 |  | -14.1% | 
O=C(c1cocn1)N1C[C@H](c2cccc(F)c2F)[C@@H]2[C@H]1C1CCN2CC1 | inactive |  | 
COc1cc2c(cc1OCc1ccncc1)NC(=O)C21CCN(c2ncccn2)CC1 |  |  | 100 µM (active)

Reference: PubChem BioAssay AID1345083 (National Center for Advancing Translational Sciences (NCATS), 2018)
